Bioassay records from PubChem.
Compounds with a hit are over-represented: about 8% of the library has one in this group of screens.
HCV inh: HCV inhibition. Huh7.5.1 HCVcc-Cre infection, luciferase reporter, 44 h. Potency, µM (doses to about 41.8 µM), for the others: at the highest dose activity change, negative = inhibition, usual class: inhibitors. hit rate 3.4% among 340,000. AID 651820; active = well fitted inhibition curve with a large enough effect; inconclusive = small, poorly fitted or top-dose-only effect, or another doubt; inactive = no such curve, though single readings can be large or run the other way; also: potency is read from the fitted curve at half-maximal effect; % is scaled to controls: 0 for no effect and ±100 for the full control effect
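Seed cells (1,000/well) for 4 h; treat with compound and infect with HCVcc-Cre, moi about 0.5. Incubate 44 h, then detect luciferase activity.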
Marburg entry inh: Marburg virus entry inhibition | Marburg virus pseudotyped entry inhibition, cell reporter | hit rate 1.8% among 300,000 | Potency, µM (highest dose often 37.8 µM), for the others: at the highest dose activity change, negative = inhibition, most hits filed as inhibitors; calls by dose curve; tested in HEK293 cells; also: potency is read from the fitted curve at half-maximal effect; % is scaled to controls: 0 for no effect and ±100 for the full control effect
SARS PLpro yeast: inhibitors of SARS-CoV papain-like protease in yeast; S. cerevisiae expressing SARS-CoV PLpro, growth rescue; Potency, µM (series often up to 32.9 µM), for the others: at the highest dose activity, positive = growth rescue, most hits filed as activators; hit rate 0.19% among 330,000; calls by dose curve; also: potency is read from the fitted curve at half-maximal effect; 0% is about no effect; nearly all actives have a fitted effect of over 55% in size
FMDV inh: foot and mouth disease virus antiviral activity | hit rate 1.2% among 410,000 | Potency, µM (top dose mostly 57.9 µM), for the others: at the highest dose activity change, negative = inhibition, actives largely listed as inhibitors | FMDV antiviral cell-based qHTS | AID 1159524; calls by dose curve; tested in HEK293T cells; also: read-out not given here; potency is read from the fitted curve at half-maximal effect; % is scaled to controls: 0 for no effect and ±100 for the full control effect; nearly all actives have a fitted effect of over 45% in size
HCMV antiviral: human cytomegalovirus inhibition; HFF cells, HCMV-luciferase reporter, 72 h; stronger effect = lower value; activity change, negative = inhibition, % at 57.5 µM; hit rate 4.5% among 410,000; AID 1259415; in the data active = activity change below about -60%; inconclusive = no clear call, values can overlap the other calls; inactive = above about -39%; also: % is scaled to controls: 0 for no effect and ±100 for the full control effect
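Compounds were evaluated in HFFs infected with an HCMV luciferase reporter virus (MOI 1 PFU/cell). Luciferase in lysates collected 72 h post infection served as the replication measure.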
LASV entry inh: inhibitors of Lassa virus binding or cell entry | Lassa virus pseudotype entry inhibition, cell reporter | Potency, µM (titrated, usually from 37.9 µM), inactives show top-dose activity change, negative = inhibition, most hits filed as inhibitors | hit rate 1.2% among 300,000 | AID 540256; calls by dose curve; tested in HEK293 cells; also: potency is read from the fitted curve at half-maximal effect; % is scaled to controls: 0 for no effect and ±100 for the full control effect; nearly all actives have a fitted effect of over 50% in size
An asterisk follows results filed as active; u = inconclusive; x = not tested or not shown; ! = repeats disagree; [ ] = dose if it differs, or a comment.

SMILES	HCV inh	Marburg entry inh	SARS PLpro yeast	FMDV inh	HCMV antiviral	LASV entry inh
O=C(c1ccco1)N1CCN(C(=O)c2cc(-c3ccccc3)nc3ccccc23)CC1	-4%	u	-3%	8%	69	u
CCOc1ccc(CCNS(=O)(=O)c2ccc(-c3ccc(=O)[nH]n3)o2)cc1OCC	0%	x	-3%	17%	9	x
CCCCCCCC(=O)N/N=C(\C)c1ccc(O)cc1O	-24%	3%	-5%	-25%	-70*	u
O=C(c1cccc(S(=O)(=O)N2CCN(c3ccc(F)cc3)CC2)c1)N1CCCC(C(F)(F)F)C1 (stereo not drawn)	u	7.9µM*	-4%	u	-61*	u
COc1ccc(CCNC(=O)c2ccc3c(c2)N(Cc2cccc(Cl)c2)C(=O)CS3)cc1OC	x	u	x	-21%	-61*	u
CN1CCN(CC(=O)c2ccccc2F)CC1	19%	-1%	3%	4%	33	u
O=c1cc(CSc2ccc(Cl)cc2)nc(-c2ccccn2)[nH]1	u	x	-5%	u	-61*	x
O=C(COC(=O)Cc1ccccc1)NCc1ccc2c(c1)OCO2	-4%	-9%	4%	-17%	12	-11%
CCCN(C(=O)c1cc2c(=O)oc3ccccc3c2s1)c1ccccc1C	x	9%[46.1 µM]	x	40µM*	-9	2%[46.1 µM]
CCOC(=O)CS(=O)(=O)c1nc(-c2ccc(F)cc2)cc(C(F)(F)F)n1	10µM*	u	-29%	u	x	u
CCCCOCc1cc(CN2CCN(c3cccc(Cl)c3)CC2)c(O)c2ncccc12	x	u	x	0%	-100*	u
CC(=O)NCCc1ccc(C(=O)COC(=O)C2CCCCC2)cc1	30%	u	-5%	0%	14	6%[46.1 µM]
CCOC(=O)CN1C(=O)S/C(=C/c2ccc(N3CCCCC3)o2)C1=O	9%	19%	-14%	-6%	-19	-11%
O=C(CCCN1C(=O)/C(=C/c2ccccc2)SC1=S)N1CCOCC1	-7%	-2%[46.1 µM]	-5%	-10%	-97*	x
Cc1[nH]c2ccccc2c1/C=C/c1nc2ccccc2c(=O)n1CCO	u	u	-1%	-7%	4	11µM*
Cn1c(=O)oc2cc(S(=O)(=O)N3CCC(C(=O)N4CCN(c5ccccc5)CC4)CC3)ccc21	5%	1%	-4%	u	u	2%
Cc1ccc(C(NC(=O)N2CCOCC2)=C(Cl)Cl)cc1F	10µM*	u	0%	x	-69*	-48%
Cc1ccccc1-c1cc2nc(C)c(Cl)c(=O)n2[nH]1	11%	13µM*	x	41%	-30	u
O=C(Nc1nnc(-c2ccco2)o1)c1ccc2ccccc2c1	u	14µM*	-8%	55%	16	u
CCc1ccc(C(=O)c2cn(CC(=O)Nc3cc(OC)cc(OC)c3)c3ccc(CC)cc3c2=O)cc1	x	-16%[46.1 µM]	x	-16%	-16	4%[46.1 µM]
CN(c1ccc(F)cc1)S(=O)(=O)c1ccc(Cl)c(C(=O)Nc2ccncc2)c1	u	-19%	-3%	20µM*	-65*	1%
Cn1cc(CN2CCN(c3ccccc3)CC2)c2ccccc21	u	15µM*	u	-11%	8	-18%
CCCCNc1ncnc2c1cnn2-c1ccc(Cl)cc1	10µM*	x	-5%	-9%	105	x
Cc1nc2ccccc2c(=O)n1/N=C/c1ccc2ccccc2c1O	-26%	x	4%	u	-82*	x
COCCNC(=O)CCCn1c(SCc2ccccc2Cl)nc2c(sc3ccccc32)c1=O	x	-15%[46.1 µM]	x	u	11	2%[46.1 µM]
SMILES	HCV inh	Marburg entry inh	SARS PLpro yeast	FMDV inh	HCMV antiviral	LASV entry inh
COC(=O)c1cc2c(c3c4ccccc4n(S(=O)(=O)c4ccc(C)cc4)c13)C(=O)N(Cc1ccccc1)C2	x	x	x	x	-7	x
CCOc1cc(CNc2ccc(N3CCCCC3)cc2)cc(Br)c1OCC(=O)NC(C)(C)C	u	-30%	-28%	32µM*	-4	-13%
CCCNC(=O)c1nnsc1S(=O)c1ccc(Cl)cc1 (stereo not drawn)	u	u	-31%	35µM*	-101*	u
CCn1c(SCC(=O)N(C)C2CCS(=O)(=O)C2)nnc1-c1ccccc1 (stereo not drawn)	10%	9%[46.1 µM]	0%	-13%	-36	5%[46.1 µM]
Cc1ccc(NC(=O)CN2C(=O)C(c3ccccc3)=NC23CCCCC3)cc1C	x	u	x	-23%	53	-7%[46.1 µM]
FC(F)(F)c1ccccc1-c1cncnc1NCCN1CCOCC1	x	x	x	8%	x	x
COC(=O)c1c(-n2c(C)cc(C=O)c2C)sc2c1CCCC2	-20%	-15%	-19%	x	-76*	-7%
COc1ccc2c3c(c(=O)oc2c1)[C@H]1O[C@](c2ccsc2)(Cc2ccccc21)O3	x	-20%[14.2 µM]	x	x	x	x
C#Cc1ccc(-n2nc3ccccc3c2OC)cc1	x	x	x	x	25	x
C/C(=N\Nc1ccc([N+](=O)[O-])cc1)c1ccc(C#N)cc1	6%	u	-1%	-2%	-18	-19%
CCOCCOC(=O)c1ccc(NC(=O)/C=C/c2ccc(OC)c(OC)c2)cc1	x	x	x	20µM*	-2	-2%[46.1 µM]
CCOc1ccccc1CN1CCNC(=O)C1CC(=O)NCc1nccn1CC (stereo not drawn)	-14%	8%	6%	-16%	-67*	9%
COc1cc2nc(N3CCN(c4cc(C)ccc4C)CC3)nc(N)c2cc1OC	7.1µM*	4.5µM*	-4%	25µM*	-98*	u
O=[N+]([O-])c1ccc(N2CCN(Cc3ccccc3)CC2)s1	-17%	16%[46.1 µM]	0%	-17%	-9	1%[46.1 µM]
CC(C)(C)OC(=O)N(CCc1ccccc1)Cc1ccccc1OCc1cccc(NC(=O)C2CC2)c1	0%	x	x	-10%	-25	x
Cc1cc(C)cc(NC(=O)c2cnn(-c3ccc(C)c(C)c3)c2C2CCNCC2)c1	x	x	x	-17%	-93*	u
O=c1cc(CSc2ccccc2)nc(-c2ccccc2)[nH]1	-3%	-2%[46.1 µM]	1%	-10%	-105*	1%
CCc1ccc(-n2c(SC(CC)C(=O)N(CC)CC)nc3n[nH]c(C)c3c2=N)cc1 (stereo not drawn)	x	x	x	u	-84*	-16%[46.1 µM]
COc1ccc(CCc2nnc(CCC(=O)N(C)Cc3ccnc4ccccc34)o2)cc1	u	u	0%	u	-64*	13µM*
Cc1ccc2sc(N(Cc3cccnc3)C(=O)CCOc3ccccc3)nc2c1C	x	x	x	-14%	u	8%[46.1 µM]
